Activity calls are given as the source filed them. Rule for the calls: active = hit-call score of the fitted dose curve at least 0.9, where 1 is the maximum; inactive = score below 0.9.
Biological target: Hypoxia-inducible factor 1-alpha (Homo sapiens) (UniProt Q16665)
Assay: ATG_HIF1a_CIS: Attagene CIS-FACTORIAL HepG2 Assay for human Hypoxia Inducible Factor 1 (HIF1A) (AID 2282951)
Conditions: HepG2 Attagene cis-factorial HIF1a reporter transcription; actives raise or lower the signal
Description: ATG_CIS is a cell-based, multiplexed-readout assay that uses HepG2, a human liver cell line, with measurements taken at 24 hours after chemical dosing in a 24-well plate.ATG_HIF1a_CIS is one of 52 assay component(s) measured or calculated from the ATG_CIS assay. It is designed to make measurements of mRNA induction, a form of inducible reporter, as detected with fluorescence intensity signals by Reverse transcription polymerase chain reaction (RT-PCR) and Capillary electrophoresis technology.Data from the assay component ATG_HIF1a_CIS was analyzed into 1 assay endpoint. This assay endpoint, ATG_HIF1a_CIS, was analyzed with bidirectional fitting relative to DMSO as the negative control and baseline of activity. Using a type of inducible reporter, measures of mRNA for gain or loss-of-signal activity can be used to understand the reporter gene at the transcription factor-level as they relate to the gene HIF1A. Furthermore, this assay endpoint can be referred to as a primary readout, because this assay has produced multiple assay endpoints where this one serves a reporter gene function. To generalize the intended target to other relatable targets, this assay endpoint is annotated to the dna binding intended target family, where the subfamily is basic helix-loop-helix protein.
Human liver HepG2 cells are transiently transfected with multiple reporter transcription units (MRTUs) in 6-well plates using FuGene 6 reagent (Roche; 3 ml FuGene/1 mg DNA). The MRTU constructs are regulated by a cis-regulating element (promoter). […] A major difference between the CIS and TRANS system is that in CIS activities of endogenous TFs are measured, whereas the TRANS assay evaluates changes in activities of exogenous, chimeric NR-Gal4 proteins. […] At the end of 24 hour incubation, total RNA was isolated using TriZol reagent (Invitrogen). The isolated RNA is then reverse-transcribed using oligo(dT) primer and Mo-MLV reverse transcriptase (Invitrogen) with DNAse I (Ambion) treatment for 30 min. The one-tenth of the produced cDNA was amplified by PCR using Taq DNA polymerase (Invitrogen) and two reporter sequence-specific primers. The PCR products were fluorescently labeled by primer extension with 6-arboxyfluorescein (6-FAM) 5'-labeled reporter sequence-specific primer (2 min at 95 C, 20 s at 68 C and 10 min at 72 C) and these products were digested with 5U of HpaI (New England Biolabs) for 2h at 37 C. The fragments were purified using Qiaquick PCR columns (Qiagen), analyzed on an ABI 3130xL genetic analyzer (Applied Biosystems) with peak positions identified by using a set of X-rhodamine (ROX)-labeled MapMarker1000 molecular weight standards (BioVentures). The raw capillary electrophoresis data was processed using Attagraph software (Attagene).

Chain of Hypoxia-inducible factor 1-alpha (Homo sapiens) (Q16665 whole entry, looked up): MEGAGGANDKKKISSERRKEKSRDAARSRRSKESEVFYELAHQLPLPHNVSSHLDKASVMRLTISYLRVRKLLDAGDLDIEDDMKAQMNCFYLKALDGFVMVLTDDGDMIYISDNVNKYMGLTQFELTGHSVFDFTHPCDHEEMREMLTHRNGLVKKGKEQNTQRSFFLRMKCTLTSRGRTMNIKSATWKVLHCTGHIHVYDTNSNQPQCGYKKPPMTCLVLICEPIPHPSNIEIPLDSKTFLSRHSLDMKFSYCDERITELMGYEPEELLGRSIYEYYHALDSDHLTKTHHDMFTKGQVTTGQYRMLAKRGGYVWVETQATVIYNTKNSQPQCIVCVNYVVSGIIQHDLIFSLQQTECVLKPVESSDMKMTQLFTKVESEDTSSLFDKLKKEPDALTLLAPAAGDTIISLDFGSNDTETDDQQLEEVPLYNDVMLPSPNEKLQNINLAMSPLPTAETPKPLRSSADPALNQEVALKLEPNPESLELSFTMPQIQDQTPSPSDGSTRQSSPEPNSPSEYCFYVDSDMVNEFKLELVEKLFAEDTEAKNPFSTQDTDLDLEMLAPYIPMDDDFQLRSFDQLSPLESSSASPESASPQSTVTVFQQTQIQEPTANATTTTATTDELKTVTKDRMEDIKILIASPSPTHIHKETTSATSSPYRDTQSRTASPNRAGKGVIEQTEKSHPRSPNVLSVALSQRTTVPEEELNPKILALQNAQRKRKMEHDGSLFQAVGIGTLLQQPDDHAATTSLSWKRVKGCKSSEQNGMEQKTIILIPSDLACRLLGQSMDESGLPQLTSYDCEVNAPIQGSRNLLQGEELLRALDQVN

Row | Structure (SMILES) | outcome | AC50
1 | COP(=S)(OC)SCn1nnc2ccccc2c1=O | inactive | 
2 | CC(C)=CC1C(C(=O)OCc2coc(Cc3ccccc3)c2)C1(C)C (stereo not given) | inactive | 
3 | C=CCOC(=O)C(C)(C)OC(=O)c1cc(-n2c(=O)cc(C(F)(F)F)n(C)c2=O)ccc1Cl | inactive | 
4 | CCCCC(C#N)(Cn1cncn1)c1ccc(Cl)cc1 (stereo not given) | inactive | 
5 | CCNP(=S)(OC)O/C(C)=C/C(=O)OC(C)C (stereo not given) | inactive | 
6 | CCOC(=O)C(C)OC(=O)c1cc(Oc2ccc(C(F)(F)F)cc2Cl)ccc1[N+](=O)[O-] (stereo not given) | inactive | 
7 | Clc1nc(Cl)nc(Nc2ccccc2Cl)n1 | inactive | 
8 | CCCN(CC)CC1COC2(CCC(C(C)(C)C)CC2)O1 (stereo not given) |  | 22.7 µM (active)
9 | CC1(C)C(C(=O)OC(C#N)c2cccc(Oc3ccccc3)c2)C1(C)C (stereo not given) | inactive | 
10 | CCOP(=S)(OCC)Oc1nc(Cl)n(C(C)C)n1 | inactive | 
11 | Nc1c(Cl)c(F)nc(OCC(=O)O)c1Cl | inactive | 
12 | COCc1cnc(C2=NC(C)(C(C)C)C(=O)N2)c(C(=O)O)c1 (stereo not given) | inactive | 
13 | CC(C)N1C(=O)N(c2ccccc2)CSC1=NC(C)(C)C | inactive | 
14 | COCC(=O)N(c1c(C)cccc1C)C(C)C(=O)OC (stereo not given) | inactive | 
15 | Cn1c(-c2ccccc2)cc(-c2ccccc2)[n+]1C | inactive | 
16 | COP(=O)(OC)O/C(C)=C/C(=O)N(C)C | inactive | 
17 | CCN(CC)C(=O)C(C)Oc1cccc2ccccc12 (stereo not given) |  | 23.6 µM (active)
18 | OC(c1ccc(Cl)cc1)(c1ccc(Cl)cc1)C(Cl)(Cl)Cl | inactive | 
19 | O=C(O)c1c(Cl)ccc2cc(Cl)cnc12 | inactive | 
20 | COc1cc(Cl)c(OC)cc1Cl | inactive | 

Row | Structure (SMILES) | outcome | AC50
21 | CS(=O)(=O)c1ccc(C(=O)C2C(=O)CCCC2=O)c([N+](=O)[O-])c1 | inactive | 
22 | CC(C)NC(=O)N1CC(=O)N(c2cc(Cl)cc(Cl)c2)C1=O | inactive | 
23 | Cc1c(COC(=O)[C@@H]2[C@H](/C=C(\Cl)C(F)(F)F)C2(C)C)cccc1-c1ccccc1 | inactive | 
24 | COP(=S)(OC)Oc1ccc([N+](=O)[O-])c(C)c1 | inactive | 
25 | O=C(Nc1ccccc1-c1ccc(Cl)cc1)c1cccnc1Cl | inactive | 
26 | CCSC(=O)N1CCCCCC1 | inactive | 
27 | Cc1cnc(C2=NC(C)(C(C)C)C(=O)N2)c(C(=O)O)c1 (stereo not given) | inactive | 
28 | CNC(=O)Oc1cccc2ccccc12 | inactive | 
29 | CC(C)N1C(=O)c2ccccc2NS1(=O)=O | inactive | 
30 | COC(=O)c1c(C(F)F)nc(C(F)(F)F)c(C2=NCCS2)c1CC(C)C | inactive | 
31 | CC1(C)C(C=C(Cl)Cl)C1C(=O)OC(C#N)c1cccc(Oc2ccccc2)c1 (stereo not given) | inactive | 
32 | N#Cc1c(Cl)cccc1Cl | inactive | 
33 | CC(C)Oc1cccc(NC(=O)c2ccccc2C(F)(F)F)c1 | inactive | 
34 | Nc1cnn(-c2ccccc2)c(=O)c1Cl | inactive | 
35 | C=C(C)CN(CC)c1c([N+](=O)[O-])cc(C(F)(F)F)cc1[N+](=O)[O-] | inactive | 
36 | COc1cc(OC)nc(NC(=O)NS(=O)(=O)c2ncccc2OCC(F)(F)F)n1 | inactive | 
37 | N#CN=C1SCCN1Cc1ccc(Cl)nc1 | inactive | 
38 | Cc1ccc(N=CN(C)C=Nc2ccc(C)cc2C)c(C)c1 | inactive | 
39 | COC(=O)NC(=S)Nc1ccccc1NC(=S)NC(=O)OC | inactive | 
40 | CCCCOCN(C(=O)CCl)c1c(CC)cccc1CC | inactive | 
